Laboratory results: PubChem BioAssay AID1159580 (chemical genetic matrix, 2015)
Screen size: about 5,500 compounds; about 2,000 (36%) were called active. Roughly 18% stayed inconclusive and do not appear here. Cut-off read from the data, not from the text of the source: active = normalized growth mostly below about 0.91 (no sharp cut-off); inconclusive = no clear call, values can overlap the other calls; inactive = mostly above about 0.92. This is one part of the list.

Experiment: chemical genetic growth profiling, strain panel (AID 1159580);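 note: tested at 20 µM; growth read once vehicle control cultures reached saturation at 30 °C; 1 = growth at the plate median or of vehicle wells; lower values mean less growth of the strain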
Details: S. cerevisiae deletion strains, growth OD

Measured: normalized growth

CC1CC[C@]2(NC1)O[C@H]1CC3C4CC[C@H]5C[C@@H](O)CC[C@]5(C)C4CC[C@]3(C)[C@H]1[C@@H]2C (stereo partly specified)
inactive: locus YOL012C, strain htz1 0.203
active: locus YJR066W, strain TOR1, hits give low values 0.471 | locus YKL009W, strain mrt4, hits give low values 0.252 | locus YKL068W, hits give low values 0.135 | locus YKL085W, strain MDH1 (second series), hits give low values 0.0926 | locus YKL085W, strain MDH1, hits give low values 0.0926 | locus YKL160W, strain elf1, hits give low values 0.0907 | locus YKR001C, strain vps1, hits give low values 0.0755 | locus YKR026C, strain gcn3, hits give low values 0.223 | locus YKR091W, strain srl3, hits give low values 0.12 | locus YLL001W, strain dnm1, hits give low values 0.109 | locus YLL026W, hits give low values 0.0788 | locus YLL041C, strain sdh2, hits give low values 0.0915 | locus YLR027C, strain aat2, hits give low values 0.0814 | locus YLR039C, strain RIC1, hits give low values 0.229 | locus YLR058C, strain SHM2, hits give low values 0.0708 | locus YLR102C, strain apc9, hits give low values 0.0841 | locus YLR113W, strain HOG1, hits give low values 0.557 | locus YLR221C, strain rsa3, hits give low values 0.077 | locus YLR258W, strain gsy2, hits give low values 0.0908 | locus YLR262C, strain YPT6 (second series), hits give low values 0.323 | locus YLR268W, strain sec22, hits give low values 0.0945 | locus YLR320W, strain mms22, hits give low values 0.0887 | locus YLR330W, strain CHS5, hits give low values 0.0602 | locus YLR342W, strain FKS1 (second series), hits give low values 0.0855 | locus YLR342W, strain FKS1, hits give low values 0.0932 | locus YLR357W, strain rsc2, hits give low values 0.383 | locus YLR370C, strain arc18, hits give low values 0.0901 | locus YLR371W, strain rom2, hits give low values 0.0788 | locus YLR384C, strain iki3, hits give low values 0.213 | locus YLR418C, strain cdc73, hits give low values 0.141 | locus YML016C, strain PPZ1, hits give low values 0.0661 | locus YML032C, strain rad52, hits give low values 0.105 | locus YML120C, strain ndi1, hits give low values 0.0802 | locus YML124C, strain tub3, hits give low values 0.0853 | locus YMR058W, strain fet3, hits give low values 0.113 | locus YMR078C, strain ctf18, hits give low values 0.0791 | locus YMR125W, strain sto1, hits give low values 0.102 | locus YMR129W, hits give low values 0.0908 | locus YMR205C, strain PFK2, hits give low values 0.124 | locus YMR223W, strain ubp8, hits give low values 0.0843 | locus YMR231W, strain pep5, hits give low values 0.106 | locus YMR263W, strain SAP30, hits give low values 0.0847 | locus YMR307W, strain GAS1, hits give low values 0.145 | locus YNL067W, strain RPL9B, hits give low values 0.0797 | locus YNL071W, strain lat1, hits give low values 0.0674 | locus YNL183C, strain NPR1, hits give low values 0.561 | locus YNL209W, strain ssb2, hits give low values 0.383 | locus YNL233W, strain BNI4, hits give low values 0.0735 | locus YNL248C, strain rpa49, hits give low values 0.101 | locus YNL250W, strain rad50, hits give low values 0.104 | locus YNL271C, strain bni1, hits give low values 0.103 | locus YNL298W, strain CLA4, hits give low values 0.081 | locus YNL307C, strain MCK1, hits give low values 0.0717 | locus YNL322C, strain KRE1 (second series), hits give low values 0.131 | locus YNL322C, strain KRE1, hits give low values 0.0664 | locus YNR049C, strain mso1, hits give low values 0.0984 | locus YNR052C, strain pop2, hits give low values 0.103 | locus YOL006C, strain TOP1, hits give low values 0.15 | locus YOL147C, strain pex11, hits give low values 0.0685 | locus YOR001W, strain rrp6, hits give low values 0.105 | locus YOR061W, strain CKA2, hits give low values 0.117 | locus YOR069W, strain VPS5, hits give low values 0.0792 | locus YOR070C, strain gyp1, hits give low values 0.0794 | locus YOR080W, strain dia2, hits give low values 0.111 | locus YOR083W, strain WHI5, hits give low values 0.198 | locus YOR106W, strain vam3, hits give low values 0.143 | locus YOR136W, strain idh2, hits give low values 0.0918 | locus YOR144C, strain elg1, hits give low values 0.0753 | locus YOR184W, strain ser1, hits give low values 0.0768 | locus YOR231W, strain MKK1, hits give low values 0.573 | locus YOR265W, strain rbl2, hits give low values 0.106 | locus YOR270C, strain vph1, hits give low values 0.111 | locus YOR290C, strain snf2, hits give low values 0.108 | locus YOR316C, strain cot1, hits give low values 0.0772 | locus YPL051W, strain arl3, hits give low values 0.182 | locus YPL078C, strain atp4, hits give low values 0.0844 | locus YPL106C, strain sse1, hits give low values 0.175 | locus YPL240C, strain hsp82, hits give low values 0.084 | locus YPL241C, strain CIN2, hits give low values 0.0689 | locus YPL256C, strain CLN2, hits give low values 0.604 | locus YPR119W, strain clb2, hits give low values 0.0896 | locus YPR141C, strain kar3, hits give low values 0.176 | locus YPR163C, strain tif3, hits give low values 0.0892 | locus YPR167C, strain met16, hits give low values 0.0808 | strain wtn01, hits give low values 0.0731
